Our source for the activity values is PubChem BioAssay.

Assay [1] concerns the target Tumor necrosis factor receptor superfamily member 10B (Homo sapiens) (UniProt O14763). The assay can be described thus: caspase-8 TRAIL sensitization, hit retest, confirmation, cell-based, NB7+caspase-8, with/without TRAIL, luminescence panel (AID 651596). The note with it: NB7 neuroblastoma + caspase-8, TRAIL sensitization, luminescence viability, with TRAIL, mean of runs, at 10 µM, stronger effect = higher value.

Assay in assay [2]: as above
The settings on record: NB7 neuroblastoma + caspase-8, without TRAIL, luminescence viability, without TRAIL, mean of runs, at 10 µM.

Molecules are shown by their SMILES.

Chain of Tumor necrosis factor receptor superfamily member 10B (Homo sapiens) (O14763 whole entry, looked up): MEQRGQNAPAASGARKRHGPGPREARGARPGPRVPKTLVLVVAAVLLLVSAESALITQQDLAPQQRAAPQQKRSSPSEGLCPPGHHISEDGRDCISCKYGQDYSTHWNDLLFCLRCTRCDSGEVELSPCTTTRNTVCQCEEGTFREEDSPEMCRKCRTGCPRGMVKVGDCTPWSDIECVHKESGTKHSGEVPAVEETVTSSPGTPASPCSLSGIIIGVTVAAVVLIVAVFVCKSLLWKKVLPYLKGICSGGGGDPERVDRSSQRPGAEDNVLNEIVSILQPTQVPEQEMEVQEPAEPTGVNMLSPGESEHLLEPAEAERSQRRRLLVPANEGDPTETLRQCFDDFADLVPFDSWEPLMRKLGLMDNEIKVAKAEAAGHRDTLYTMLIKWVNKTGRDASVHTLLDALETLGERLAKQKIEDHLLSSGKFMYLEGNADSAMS

Take `O=C(NCc1cccnc1)/C(=C\c1ccc(-c2ccc(Cl)c(Cl)c2)o1)S(=O)(=O)c1ccccc1`: the results for the activity in assay [1] and in assay [2] were 98.1% and 99.2%, respectively.

For the molecule `Clc1ccc(-c2nc(-c3ccccn3)no2)cc1Cl`, the activity turned out to be 77.5% in assay [1] and 74.5% in assay [2].

For the molecule `C=CCNc1ncnc2c1ncn2C1OC(CO)C(O)C1O` (stereo unspecified), the results for the activity in assay [1] and in assay [2] were 46.8% and 60.6%, respectively.

For `O=C(CCl)N1CCCC1c1ccc2c(c1)OCCO2` (stereo unspecified), the results for the activity in assay [1] and in assay [2] were 95.6% and 97.8%, respectively.

Turning to `CC(C)c1onc(C(=O)N2CCN(c3ccc(F)cc3)CC2)c1[N+](=O)[O-]`, the activity in assay [1] is 78.8%; in assay [2], 87.6%.

`O=C(CSc1nnc(-c2ccc(O)cc2)o1)Nc1cccc(O)c1`: the activity is 50.6% in assay [1] and 55.7% in assay [2].

As for `COc1ccc(C=C2CCc3ccccc3C2=O)cc1`, the figures for the activity in assay [1] and in assay [2] were 90.9% and 91.4%, respectively.

As to `COc1ccc(CCNc2cc(N3CCN(C(=O)c4ccccc4F)CC3)ccc2[N+](=O)[O-])cc1OC`, the activity in assay [1] amounted to 73.7%; in assay [2] it was 64.7%.

Turning to `CCCCCCCN(C(=O)CCl)c1cccc(C)c1`, the activity in assay [1] and in assay [2] was 99% in each case.

For `CN1CCc2c(sc(NC(=O)c3ccc([N+](=O)[O-])o3)c2C(N)=O)C1`, the values for the activity in assay [1] and in assay [2] were 9.5% and 95.3%, respectively.

As for `Cc1ccc(C(=O)N/C(=C\c2ccc(-c3ccccc3[N+](=O)[O-])o2)C(=O)NCCCN(C)C)cc1`, the figures for the activity in assay [1] and in assay [2] were 18.7% and 31.6%, respectively.

Consider `COC(=O)c1nc(NC(=S)NC(=O)c2cccs2)sc1C`, for which the activity in assay [1] was determined as 53.8%; in assay [2] it was 37.9%.

As to `COc1ccc(C2=NN(C(=O)COC(=O)c3ccc(S(C)(=O)=O)c([N+](=O)[O-])c3)C(c3ccco3)C2)cc1` (stereo unspecified), the figures for the activity in assay [1] and in assay [2] were 92.5% and 98.5%, respectively.

Turning to `CCCc1ccc(-c2cc(C(=O)N/N=C/c3ccc([N+](=O)[O-])o3)c3ccccc3n2)cc1`, the figures for the activity in assay [1] and in assay [2] were 91.6% and 93.3%, respectively.

For the molecule `Cc1c(C)c2ccc(OCC(=O)Nc3nccs3)cc2oc1=O`, the activity in assay [1] turned out to be 58.4%; in assay [2] it was 57.8%.

As for `O=C(/C=C/[C@H]1O[C@@H](n2cnc3c(NC(=O)c4ccccc4)ncnc32)[C@H](O)[C@@H]1O)NCC1CCCO1` (stereo partly specified), the activity is -2.52% in assay [1] and -37% in assay [2].

Consider `Cc1ccc(-c2nc(NC(=O)c3nn(C)cc3[N+](=O)[O-])sc2C)cc1`, for which the activity in assay [1] was found to be 97.6%; in assay [2] it was 99.3%.

In the case of `NC(Cc1ccc(C(F)(F)F)cc1)c1csc(NC(=O)Nc2ccccc2Cc2ccccc2)n1` (stereo unspecified), the activity in assay [1] worked out at 75%; in assay [2], 96.2%.

In the case of `Cc1ccc(NC(=O)c2ccc3c(c2)OCCO3)nc1`, the results for the activity in assay [1] and in assay [2] were 76.8% and 77.2%, respectively.

Regarding `CN(C)CCCNC(=O)C[C@H]1C[C@H](C(=O)N2CCCCC2)[C@@]2(CCc3ccccc3)c3[nH]c4ccc(Cl)cc4c3CCN2C1=O`, the activity in assay [1] stood at 35.8%; in assay [2], 82.6%.

With `O=C(c1ccc2c3n(nc2c1)-c1ccccc1CO3)N1CCCCC1`, the activity in assay [1] came out at 79.2%; in assay [2], 78.4%.

As for `COc1cc(/C=N/Nc2nn3cnnc3c3ccccc23)cc(OC)c1OC`, the activity worked out at 73.9% in assay [1] and 76.2% in assay [2].

For the molecule `CCCCCc1cc(=O)oc2c(C(CCN3CCCC3)c3cc(OC)c(OC)c(OC)c3)c(OC)cc(OC)c12` (stereo unspecified), the activity in assay [1] was determined as 28.4%; in assay [2] it was 69.4%.

Take `CC(/C=N/NC(=O)c1nn(C)c(C)c1Br)=C\c1ccccc1`: the activity in assay [1] turned out to be 72.4%; in assay [2] it was 74.6%.

Regarding `CC1(C)N=C(N)N=C(N)N1c1ccccc1`, the activity amounted to 83.4% in assay [1] and 87.2% in assay [2].

In the case of `COc1ccc(/C=C2/Sc3ccc(C(=O)NCCN4CCCCCC4)cc3NC2=O)cc1`, the activity in assay [1] stood at 67.8%; in assay [2] it was 94.7%.

As to `Cc1ccc(Nc2nc(CSc3nnnn3C)cs2)cc1`, the activity in assay [1] amounted to 23.2%; in assay [2], 8.93%.

Take `NC(CCc1ccccc1)c1csc(NC(=O)Nc2ccccc2Oc2ccccc2)n1` (stereo unspecified): the activity turned out to be 79% in assay [1] and 93% in assay [2].
